Bioassay records deposited in PubChem BioAssay by National Center for Advancing Translational Sciences (NCATS).
TbPYK inhibitor = inhibitors of Trypanosoma brucei pyruvate kinase; Q57TT1; TbPYK enzyme, Kinase-Glo Plus ATP luminescence, 45 min; Potency, µM (highest dose often 76.8 µM), without a hit: top-dose activity, negative = inhibition, actives largely listed as inhibitors; 0.12% of 410,000 active; note: potency is the fitted concentration of half-maximal effect; % is set by controls: 0 for no effect and ±100 for the full control effect; nearly all actives have a fitted effect of over 50% in size
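Assay buffer: 50 mM TEA pH 7.2, 100 mM KCl, 10 mM MgCl2, 0.05% BSA, 0.01% Tween-20. Pyruvate kinase from T. brucei plus substrate met compound, then ADP (130 uM final). Luminescence was read post 45 min RT.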
LmPK inh = LmPK (Leishmania mexicana) enzyme inhibition; Q27686; purified LmPK, Kinase-Glo ATP luminescence, 1 h; Potency, µM (doses to about 57.5 µM), without a hit: top-dose activity change, negative = inhibition, usual class: inhibitors; 0.37% of 290,000 active; AID 1721; note: potency is the fitted concentration of half-maximal effect; % is set by controls: 0 for no effect and ±100 for the full control effect
Target sequence (Q27686 whole entry, looked up): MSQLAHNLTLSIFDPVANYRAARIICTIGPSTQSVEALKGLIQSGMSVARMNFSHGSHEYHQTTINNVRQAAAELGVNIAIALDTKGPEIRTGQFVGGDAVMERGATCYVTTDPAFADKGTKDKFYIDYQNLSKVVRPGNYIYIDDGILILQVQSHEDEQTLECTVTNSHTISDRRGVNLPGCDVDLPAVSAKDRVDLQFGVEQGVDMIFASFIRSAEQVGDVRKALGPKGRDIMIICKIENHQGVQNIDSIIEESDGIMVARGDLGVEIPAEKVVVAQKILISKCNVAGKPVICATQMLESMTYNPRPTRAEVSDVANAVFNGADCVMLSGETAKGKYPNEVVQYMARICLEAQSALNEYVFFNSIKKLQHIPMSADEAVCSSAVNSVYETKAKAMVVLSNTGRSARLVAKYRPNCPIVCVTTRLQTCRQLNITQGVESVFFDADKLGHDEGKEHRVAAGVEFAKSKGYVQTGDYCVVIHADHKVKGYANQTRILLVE
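Pyruvate kinase activity monitored as ATP production (luciferase luminescence). Conditions: 0.1 nM enzyme, 0.5 mM PEP, 0.1 mM ADP, 1 h, RT; normalized against uninhibited and no-enzyme wells.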
Shiga inhibitor = inhibitors of Shiga toxin in Vero cells; Vero cells, Shiga toxin protein synthesis inhibition reporter; inhibition, % at 38.7 µM; 9.2% of 290,000 active; AID 2315; in the data active = inhibition mostly above about 28%, no sharp cut-off; inactive = mostly below about 43%; note: 0% is about no effect
Cycloheximide cs = counter-screen for Shiga toxin inhibitors: cycloheximide protein synthesis inhibition; cell reporter, cycloheximide protein synthesis inhibition counterscreen; max response, %; 12% of 300,000 active; AID 2314; in the data active = max response mostly above about 13%, no sharp cut-off; inactive = mostly below about 14%; note: read at 38.3 µM for the half of the compounds with a filed dose; 0% is about no effect
RE007 growth inh = less growth of the S. pombe RE007 Vpr strain | S. pombe RE007 Vpr strain, BacTiter-Glo ATP luminescence, 24 h | Potency, µM (series often up to 92.2 µM), without a hit: at the top dose activity change, negative = less growth, hits mostly inhibitors | 0.21% of 360,000 active | AID 651644; active = well fitted falling curve with a large enough effect; inconclusive = small, poorly fitted or top-dose-only effect; inactive = no such curve, though single readings can be large or run the other way; note: potency is the fitted concentration of half-maximal effect; % is set by controls: 0 for no effect and ±100 for the full control effect; nearly all actives have a fitted effect of over 50% in size
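Fission yeast strain RE007, carrying one chromosomally integrated HIV-1 vpr copy, was seeded at OD 0.01 in PMG+AL medium with 23 nL pinned compound. After 24 h at 30 °C and 99% humidity, viability was read by BacTiter-Glo luminescence.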
Giardia FBPA inh-1 = blocks Giardia fructose-bisphosphate aldolase activity; Potency, µM (highest dose often 59.6 µM), for inactives: at the highest dose activity, negative = inhibition, usual class: inhibitors; A8B2U2; 0.71% of 290,000 active; AID 2451; purified Giardia FBPA; note: potency is the fitted concentration of half-maximal effect; % is set by controls: 0 for no effect and ±100 for the full control effect; nearly all actives have a fitted effect of over 55% in size
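40 nM FBPA preincubated 10 min at RT with compound (up to 57.5 uM final), then substrate plus GAPDH/TPI/NAD/arsenate coupling and diaphorase/resazurin added. Fluorescence read after 20 min at RT, 525/598 nm.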
Giardia growth = inhibitors of Giardia lamblia growth. shares compounds with Giardia FBPA inh-1. Giardia lamblia trophozoite growth inhibition. Potency, µM (series often up to 57.5 µM), inactives show at the top dose activity change, negative = inhibition, usual class: inhibitors. 5% of 1,500 active. AID 2785;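 note: potency is the fitted concentration of half-maximal effect; trophozoites exposed to compound for 48 h at 37 °C; % is set by controls: 0 for no effect and ±100 for the full control effect; nearly all actives have a fitted effect of over 70% in size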
Mammalian tox = counter-screen for Giardia aldolase inhibitors: mammalian cell toxicity | shares compounds with Giardia FBPA inh-1 | mammalian cell viability counter-screen, qHTS | Potency, µM (series often up to 57.5 µM), inactives show top-dose viability change, negative = toxicity, actives largely listed as inhibitors | 4% of 1,500 active | AID 2786;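 note: Chinese hamster ovary cells used as mammalian cytotoxicity surrogate; viability measured as cellular ATP by luminescence; potency is the fitted concentration of half-maximal effect; compound exposure lasted 48 h before reading; % is set by controls: 0 for no effect and ±100 for the full control effect; nearly all actives have a fitted effect of over 60% in size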
Giardia FBPA inh-2 = confirmation of Giardia fructose-bisphosphate aldolase inhibitors. Potency, µM (titrated, usually from 57.5 µM), for inactives: at the highest dose activity change, negative = inhibition, usual class: inhibitors. shares compounds with Giardia FBPA inh-1. 5% of 1,500 active. purified Giardia aldolase enzyme activity, qHTS; note: potency is the fitted concentration of half-maximal effect; % is set by controls: 0 for no effect and ±100 for the full control effect; nearly all actives have a fitted effect of over 45% in size
Rabbit FBPA inh = blocks rabbit muscle aldolase in Giardia aldolase selectivity test. shares compounds with Giardia FBPA inh-1. Rabbit muscle FBPA enzyme inhibition, selectivity counter-screen. Potency, µM (series often up to 57.5 µM), for inactives: at the highest dose activity, negative = inhibition, most hits filed as inhibitors. 4% of 1,500 active. AID 2794; note: potency is the fitted concentration of half-maximal effect; % is set by controls: 0 for no effect and ±100 for the full control effect; nearly all actives have a fitted effect of over 60% in size
GAPDH coupling = GAPDH inhibition flagged for Giardia aldolase hits. shares compounds with Giardia FBPA inh-1. GAPDH coupling enzyme counterscreen, biochemical, qHTS. Potency, µM (doses to about 57.5 µM), for inactives: top-dose activity change, negative = inhibition, most hits filed as inhibitors. 6% of 1,500 active; note: potency is the fitted concentration of half-maximal effect; % is set by controls: 0 for no effect and ±100 for the full control effect; nearly all actives have a fitted effect of over 55% in size
An asterisk follows results filed as active; ? = inconclusive; / = not tested or not shown; [ ] = dose if it differs, or a comment. The entries come from a sample that favours hits as a whole. Unless noted, calls come from the whole dose curve; as a rule, active = well fitted curve in the direction sought with a large enough effect; inconclusive = small, poorly fitted or top-dose-only effect, or another doubt; inactive = no such curve, though single readings can be large; an effect the other way counts as inactive or inconclusive.

SMILES	TbPYK inhibitor	LmPK inh	Shiga inhibitor	Cycloheximide cs	RE007 growth inh	Giardia FBPA inh-1	Giardia growth	Mammalian tox	Giardia FBPA inh-2	Rabbit FBPA inh	GAPDH coupling
Cc1cc(NC(=O)Nc2ccc(OCc3ccccc3)cc2)n(C)n1	3.2%	4.7%	19.3	1.7	-17.1%	18.5%	/	/	/	/	/
Oc1c(C(Nc2nc3ccccc3s2)c2ccco2)ccc2cccnc12 (configuration not stated)	-11.3%	-1.7%	37.5	-1.3	?	15.8µM*	35.4%	?	-22.6%	-2.6%	-7.5%
COc1ccc(CN2CCNC(=O)C2CC(=O)NCCCC2CCCC2)c(F)c1 (configuration not stated)	4.6%	-12.6%	19.5	18.2	-4.9%	/	/	/	/	/	/
CCc1cccc(C)c1NC(=S)N(CCCN1CCOCC1)Cc1cccnc1	-1.1%	0.1%	-4.7	0.3	-5.7%	15.8µM*	-1.7%	7.8%	6.2%	13.1%	10.0%
O=C(N/N=C/c1ccccn1)c1cc(C2CC2)[nH]n1	-1.5%	-0.6%	111.3*	37.9*	-6.6%	17.7µM*	?	-6.5%	-3.1%	-2.0%	5.3%
O=C(N/N=C/c1ccccn1)c1ccc(NC(=O)c2cccc([N+](=O)[O-])c2)cc1	3.8%	4.3%	8.7	0.5	12.1%	14.1µM*	?	-9.9%	4.5%	-1.3%	-4.5%
Cn1nnc(NC(=S)NC(=O)Cc2ccccc2)n1	-2.4%	4.8%	17.2	6.3	0.6%	1.58µM*	-13.1%[38.3 µM]	-5.4%	-7.0%	-4.7%	-1.5%
Cc1ccc(C(=O)N/N=C\c2ccc([N+](=O)[O-])o2)cn1	-3.1%	2.5%	13.1	5.2	-11.7%	11.2µM*	3.16µM*	-19.2%	-7.2%	-3.4%	1.3%
COCCNC(=S)N/N=C1\CC(C)CC(C)(C)C1 (configuration not stated)	-4.3%	1.0%	-12.5	-1.7	23.4%	17.7µM*	39.6%	-1.3%	7.2%	9.5%	14.3%
CCOC(=O)c1ccccc1NC(=O)CSc1nccn1Cc1ccco1	-13.9%	/	/	/	/	/	/	/	/	/	/
CCOC(=O)N1CCN(C(=O)CCCn2c(=S)[nH]c3ccsc3c2=O)CC1	-6.3%	-12.0%	-12.4	12.7	36.6%	15.8µM*	-2.0%[10.4 µM]	16.2%	-3.8%	0.9%	13.2%
COc1ccccc1C(=O)Nc1ccc2nc(SCC(=O)N3CCCC3)sc2c1	8.9%	/	/	/	/	/	/	/	/	/	/
Cc1cc(C)c(-c2cc(C(=O)Nc3cc(C)ccc3C)[nH]n2)c(O)c1	3.3%	-1.2%	-3.3	-5.7	-6.9%	2.6%	/	/	/	/	/
COCCNC(=S)NN=C1CCCCCC1	-0.7%	6.8%	25.2	8.1	7.6%	19.9µM*	28.8%	-8.9%	10.3%	9.9%	18.9%
COc1ccc(NC(=O)NCCCN2CCc3ccccc3C2)cc1	-4.0%	0.8%	9.7	-1.9	4.5%	?	/	/	/	/	/
CCOc1cc(N2CCOCC2)c(OCC)cc1NC(=O)CN1C(=O)NC(C)(c2ccc(OC)cc2)C1=O (configuration not stated)	-15.8%	/	/	/	-9.4%	/	/	/	/	/	/
COc1ccc(N=NC2C(=O)N(c3ccccc3)N=C2C)cc1 (configuration not stated)	3.6%	-0.1%	12.3	12.8	-2.6%	28.2µM*	7.0%	-8.9%	1.7%	-0.7%	-0.6%
COc1cccc(C(=O)NC(=S)Nc2nnn(C)n2)c1	-15.3%	-6.1%	20.6	18.0	0.6%	1.58µM*	-18.2%[38.3 µM]	-1.0%	-1.6%	5.2%	6.7%
O=C(N/N=C/c1ccccn1)c1cccc([N+](=O)[O-])c1	5.1%	-0.9%	54.9*	8.8*	2.8%	15.8µM*	-26.8%	?	15.1%	-2.9%	8.1%
O=C(C=C(C(=O)c1ccccc1)c1ccccc1)c1ccccc1	1.4%	/	/	/	16.8%	/	/	/	/	/	/
CC1=NN(c2ccccc2)C(=O)C1N=Nc1cccc(O)c1 (configuration not stated)	2.4%	7.3%	86.3*	43.5*	-25.8%	10µM*	?	2.8%	3.7%	-2.8%	1.0%
O=C(CSc1ccc2nc(-c3ccccc3)cn2n1)Nc1cccc(F)c1	-8.1%	/	/	/	/	/	/	/	/	/	/
Cc1csc(N/N=C/c2ccccn2)n1	-22.6%	-22.0%[11.5 µM]	77.2	15.3	?	15.8µM*	-6.5%[10.4 µM]	25.1µM*	-3.4%	-0.7%	-10.5%
CCN(CC)CCN(Cc1cc2cc3c(cc2[nH]c1=O)OCCO3)C(=S)NCC1CCCO1 (configuration not stated)	-3.8%	6.4%	12.2	8.8	-10.6%	7.92µM*	30.7%	-7.9%	6.7%	0.1%	-19.8%
O=S(=O)(c1ccc(F)cc1)N1CCN(CC(O)COc2ccccc2F)CC1 (configuration not stated)	-0.8%	2.0%	-4.7	4.2	-2.6%	28.2µM*	?	-15.2%	1.7%	0.7%	6.9%
